# MPTP block: blocks calcium-induced mitochondrial swelling | inhibition, % at 10 µM | isolated mouse mitochondria, Ca2+ swelling absorbance, 30 min | 360,000 compounds, 1.4% hits;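 active = inhibition of 50% or more, scaled per plate between neutral and stimulator controls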;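 also: 0% = DMSO wells given calcium and 100% = 1 mM EGTA wells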
# Beta cell apopt: blocks beta cell apoptosis; INS-1E cytokine-induced death, ATP luminescence, 48 h; percent of positive-control rescue, neutral wells zero; protection from apoptosis, % (test concentration not listed); 300,000 compounds, 0.8% hits;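 active = Every replicate reaches about 75%, or at least half do and their mean reaches it too, limit read from the data; inconclusive = At least half of replicates reach the limit but their mean does not; inactive = Under half of replicates reach the limit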;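 also: 0% = cytokine-treated negative control wells and 100% = positive control rescue; higher means more ATP so stronger rescue from cytokine killing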
# CSC inhib: blocks cancer stem cells | cancer stem cell-like cells viability, luminescence | inhibition, % at 7.5 µM | 300,000 compounds, 1.1% hits; in the data active = inhibition above about 75%; inconclusive = no clear call, values can overlap the other calls; tested in HMLE shEcad cells
# Calb FLC: affects C. albicans growth with fluconazole; C. albicans CaCi-2 (fluconazole-resistant clinical isolate) + fluconazole, Alamar Blue growth, 48 h; growth inhibition, % (test concentration not listed); 300,000 compounds, 0.57% hits; AID 1979;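 active = growth inhibition above about 58% in most replicates, limit read from the data, passing the limit was not always enough; inconclusive = exactly half the replicates above a set limit; inactive = most replicates below a set limit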;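 also: all wells also contain fluconazole at 8 µg/ml as a sub-toxic cotreatment; 0% = median of DMSO wells and 100% = median of geldanamycin control wells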
# Mdm2-MdmX inh: disrupts the human Mdm2-MdmX interaction; 330,000 compounds, 3% hits; AID 485346; inhibition, % at 8 µM; O15151+Q00987; SaOS-2 split-luciferase Mdm2/MdmX complementation, luminescence;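 active = inhibition of at least 50% at 8 µM in the primary screen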
# Mdm2-MdmX conf: human Mdm2/MdmX binding inhibition, confirmed; luminescent assay; AID 489028; 10,000 compounds, 55% hits; shares compounds with Mdm2-MdmX inh; inhibition, % at 8 µM; in the data active = inhibition above about 40%
# Full FLuc ctr: inhibits full-length luciferase, flagging false Mdm2/MdmX hits; shares compounds with Mdm2-MdmX inh; SaOS-2 full-length luciferase counterscreen, luminescence; inhibition, % at 8 µM; 6,200 compounds, 77% hits;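 active = mean inhibition at 8 µM reaching about 37%, which flags the compound as non-specific, limit read from the data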;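 also: p53-null SaOS-2 cells with luciferase driven by a doxycycline-inducible promoter; compound on cells about two nights before reading with doxycycline added after day one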
# Starred values were filed as active, the others as inactive; ? = inconclusive; . = no result given. Most compounds without a hit are left out; they make up all but 4.8% or so of the library.
SMILES,MPTP block,Beta cell apopt,CSC inhib,Calb FLC,Mdm2-MdmX inh,Mdm2-MdmX conf,others
CC(=O)N1CCN(CC(=O)Nc2ccccc2Sc2ccc(Cl)cc2)CC1,2,6,-11,-5,-5,.,
Cc1ccccc1OCC(O)CNC1CCC(NCC(O)COc2ccccc2C)CC1 (stereo not drawn),4,113*,109*,10,100*,100*,Full FLuc ctr=52*
COc1ccccc1/C=C/C=C1\Oc2c(ccc(O)c2CN(C)C)C1=O,3,-9,1,2,61*,43*,Full FLuc ctr=44*
Cc1cccn2c(=O)nc(SCC(=O)N3CCC(Cc4ccccc4)CC3)nc12,7,.,1,-7,10,.,
O=C(CSc1nc(Cc2ccccc2)nc2ccccc12)Nc1nc2c(s1)CCCC2,-1,.,.,-19,-17,.,
Cn1nnnc1Sc1ncnc2scc(-c3ccccc3C(F)(F)F)c12,-1,-5,25,.,39,.,
C[C@@H]1CC=C[C@@H]2[C@H]1C(=O)N(Cc1ccccc1)[C@H]2c1ccccc1Br,-1,.,.,.,2,.,
Cc1ccc2oc(C(Cl)(Cl)Cl)cc(=O)c2c1,-1,12,33,35,74*,53*,Full FLuc ctr=60*
O=C(COc1coc(CN2CCc3ccccc32)cc1=O)Nc1ccccc1,0,-3,7,-1,19,.,
COc1ccc(N2CCN(C(CNC(=O)C(=O)NCC(OC)OC)c3ccco3)CC2)cc1 (stereo not drawn),0,-3,-10,11,-4,.,
CC(C)Oc1ccc(C(=O)Nc2ccc(NC(=O)c3ccco3)c(Cl)c2)cc1,-1,-3,18,10,2,.,
Cc1oc2c(Cl)c(Cl)c(O)c(CN(C)C)c2c1C(=O)c1ccc(Cl)cc1,2,-7,-19,9,59*,66*,Full FLuc ctr=27
COc1ccc(C2C3=C(CC(C)(C)CC3=O)Oc3ncn(CC(C)C)c(=N)c32)cc1 (stereo not drawn),30,6,23,-13,14,.,
COc1ccc(CN([C@H](CO)CC(C)C)S(=O)(=O)N(Cc2ccccc2)[C@H](CO)CC(C)C)cc1,7,19,.,.,62*,19,
O=C(Nc1ccc(F)cc1)C1CC2CCC1C2 (stereo not drawn),2,0,7,-1,-24,.,
CCC(=NNC(=O)c1ccc2c(c1)nc(C)n2CC)c1cc(F)ccc1O,0,90*,21,.,58*,22,
O=C(CSc1nc2cc([N+](=O)[O-])ccc2n1-c1ccccc1)NCc1ccc2c(c1)OCO2,9,4,-2,0,56*,22,
COc1ccc(NC(=O)C(c2ccccc2)n2c(=O)c(-c3ccco3)nc3ccccc32)cc1 (stereo not drawn),-1,.,.,.,.,.,
c1ccc(Nc2ccccn2)cc1,1,-5,-5,-1,13,.,
CCN(CC)c1nc(C#N)cc(-c2ccc(OC)cc2)n1,6,22,-2,-11,54*,65*,Full FLuc ctr=47*
COc1ccc2cc3c(N)nn(C(=O)Cc4ccccc4OC)c3nc2c1,0,-4,1,3,72*,67*,Full FLuc ctr=62*
c1ccc2c(c1)CCN(c1nc3cc4c(cc3s1)OCCO4)C2,0,14,.,-6,81*,77*,Full FLuc ctr=93*
CN(C)c1ccc(/C=N/NC(=O)c2cc(-c3ccc4c(c3)OCO4)n[nH]2)cc1,5,.,66,2,52*,54*,Full FLuc ctr=65*
CC1(C(=O)Nc2ccc(Cl)cc2)Cc2c(-c3ccc(C(N)=O)cc3)ccnc2O1 (stereo not drawn),0,.,.,.,.,.,
Cc1ccccc1OCC(=O)N1N=C(c2cccnc2)CC1(O)C(F)(F)F (stereo not drawn),1,-6,-3,-28,23,.,
SMILES,MPTP block,Beta cell apopt,CSC inhib,Calb FLC,Mdm2-MdmX inh,Mdm2-MdmX conf,others
O=C(Nc1ccccc1)Nc1nnc([C@H]2C[C@H](O)[C@@H](CO)O2)s1,0,.,.,.,.,.,
CCn1c(CC(=O)Nc2ccc(C)c(Cl)c2)nnc1SCC(=O)Nc1nc(C)cs1,0,-5,0,-1,63*,-2,
CSCC[C@H](NC(=O)[C@H]1N2C(=O)c3ccccc3C2SC1(C)C)C(=O)NCc1ccncc1 (stereo partly drawn),0,-2,-6,-5,3,.,
O=S(=O)(Nc1cc(Cl)ccc1-n1cncn1)c1ccccc1Cl,3,5,.,.,-8,.,
COc1ccc(Br)cc1[C@H]1[C@H]2C=CC[C@@H](C)[C@@H]2C(=O)N1Cc1ccccc1,-1,.,.,-1,58*,37,
COc1cc([C@H]2c3[nH]c4ccccc4c3C[C@H]3C(=O)N4[C@@H](c5cc(OC)c(OC)c(OC)c5)c5[nH]c6ccccc6c5C[C@H]4C(=O)N23)cc(OC)c1OC,2,13,-6,6,79*,29,
COc1ccccc1NC(=O)Nc1cc(NC(=O)Nc2ccccc2OC)c(C)nc1C,0,51,0,-9,56*,33,Full FLuc ctr=61*
CC(=O)N1CCc2c(sc(NC(=O)CCS(=O)(=O)c3ccc(C)cc3)c2C#N)C1,0,20,1,3,52*,41*,Full FLuc ctr=78*
O=C(O)c1ccc2oc(=O)c(S(=O)(=O)c3ccc(F)cc3)cc2c1,0,1,-17,-5,-15,.,
COc1ccc(CN2C(=O)COc3ccccc3C2c2nc3ccccc3[nH]2)cc1 (stereo not drawn),-2,.,.,.,.,.,
Cc1cc(C)n2c(Br)c(CSc3nc4ccccc4s3)nc2n1,1,53,-13,-6,-21,.,
CN1C2CCC1/C(=C\c1ccccc1)C(=O)/C2=C\c1ccccc1,0,-22,92*,17,95*,57*,Full FLuc ctr=15
CCCCn1c(N)c(N(CCOC)C(=O)C2CC(=O)N(Cc3ccco3)C2)c(=O)[nH]c1=O (stereo not drawn),-1,-5,.,.,-27,.,
CC(=O)NC1C(=O)N(Cc2ccccc2)c2ccc(Br)cc21 (stereo not drawn),0,-1,5,-12,75*,42*,Full FLuc ctr=49*
Oc1ccc(Nc2nc(N3CCCC3)c3ccccc3n2)cc1,16,99*,.,3,85*,16,
Cc1ccc(N=Nc2ccc(O)c(P(=O)(c3ccccc3)c3ccccc3)c2)cc1,23,0,14,-2,10,.,
COc1ccc(C2=NN(C(=O)c3ccco3)C(c3cc4ccccc4nc3Cl)C2)cc1 (stereo not drawn),.,4,-17,7,82*,8,
CC(=O)Nc1nc2ccccc2n1CCOc1ccccc1,0,7,2,-5,25,.,
O=c1[nH]nc(Sc2ncnc3sccc23)n1CCc1ccccc1,2,-6,6,2,85*,43*,Full FLuc ctr=8
O=C(Nc1ccccc1Oc1ccccc1)c1cc([N+](=O)[O-])ccc1Cl,1,-10,1,11,79*,48*,Full FLuc ctr=68*
O=C(Nc1cccc(Cl)c1)c1cc2c(=O)n3ccccc3nc2s1,-4,-6,-21,1,56*,18,
COc1cc2c(cc1NC(=O)CSc1nnc(Cc3cccs3)n1C)oc1ccccc12,-9,-13,-9,-11,21,.,
COc1ccccc1COCC(O)CNCCc1ccc(C(F)(F)F)cc1 (stereo not drawn),2,10,17,-4,20,.,
